Compound activity as filed in PubChem BioAssay.
GALR2 blocker: GALR2 antagonists in receptor-expressing cells, primary screen. actives 0.39% (n = 140,000). AID 828, 2007. antagonist mode. inhibition, % at 4 µM. Galanin receptor type 2 (Homo sapiens), O43603; in the data active means inhibition above about 27%;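 further: cells stimulated with galanin 1-16 at roughly its EC80; 0% = agonist challenge control and 100% = basal control without agonist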
Target sequence (O43603 whole entry, looked up): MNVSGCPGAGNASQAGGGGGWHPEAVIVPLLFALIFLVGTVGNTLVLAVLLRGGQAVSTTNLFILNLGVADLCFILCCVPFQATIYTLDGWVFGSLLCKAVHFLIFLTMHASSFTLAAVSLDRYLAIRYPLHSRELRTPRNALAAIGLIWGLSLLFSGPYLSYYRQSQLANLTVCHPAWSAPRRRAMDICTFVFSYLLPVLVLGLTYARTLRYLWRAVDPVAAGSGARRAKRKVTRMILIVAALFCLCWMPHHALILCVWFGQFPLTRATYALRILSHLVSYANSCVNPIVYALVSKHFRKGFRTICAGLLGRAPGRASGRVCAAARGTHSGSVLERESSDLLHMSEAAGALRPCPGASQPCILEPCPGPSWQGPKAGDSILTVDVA
S1P2 blocker: human S1P2 receptor antagonists, primary screen, cell-based | Sphingosine 1-phosphate receptor 2 (Homo sapiens), O95136 | cell-based S1P2 antagonist assay, inhibition at 5 uM | inhibition, % at 5 µM | actives 0.21% (n = 97,000) | AID 736, 2007; in the data active means inhibition above about 45%;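 further: CRE beta-lactamase reporter cells expressing human S1P2 stimulated with S1P; 0% = agonist at EC80 alone and 100% = agonist plus reference antagonist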
Target sequence (O95136 whole entry, looked up): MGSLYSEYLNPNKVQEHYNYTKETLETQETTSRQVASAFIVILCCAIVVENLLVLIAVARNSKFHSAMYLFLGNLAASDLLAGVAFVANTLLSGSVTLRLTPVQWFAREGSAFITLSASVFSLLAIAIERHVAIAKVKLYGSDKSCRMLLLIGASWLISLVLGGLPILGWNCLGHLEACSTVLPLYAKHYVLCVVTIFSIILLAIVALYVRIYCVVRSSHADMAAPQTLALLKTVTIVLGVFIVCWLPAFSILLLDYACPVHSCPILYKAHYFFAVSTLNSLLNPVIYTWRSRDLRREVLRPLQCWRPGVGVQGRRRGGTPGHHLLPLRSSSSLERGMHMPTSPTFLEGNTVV
GALR2 agonist: GALR2 receptor agonists, primary screen, cell-based. Galanin receptor type 2 (Homo sapiens), O43603. GALR2-expressing cells, agonist activation read-out. activation, % (concentration not given with the values). actives 0.48% (n = 140,000). AID 803, 2007; in the data active means activation above about 5%, passing the limit was not always enough;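 further: 0% = vehicle buffer wells and 100% = reference agonist at full effect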
S1P2 ag: S1P2 receptor agonists, primary screen, cell-based; Sphingosine 1-phosphate receptor 2 (Homo sapiens), O95136; S1P2-expressing cell line, agonist reporter read-out; activation, % at 4.5 µM; actives 0.46% (n = 97,000); AID 729, 2007; in the data active means activation above about 16%;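 further: 0% = vehicle low control and 100% = maximal reference agonist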
GALR2 ag confirm: GALR2 agonists, retest of hits, confirmation, cell-based; shares compounds with GALR2 agonist; GALR2-expressing cells, agonist activation; activation, % at 5.6 µM; actives 10% (n = 460); AID 864, 2007; in the data active means activation above about 8.4%;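 further: 0% = buffer-only vehicle wells and 100% = full reference agonist response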
BLA act counter: activators of NFAT-driven beta-lactamase reporter, confirmation, counter-screen for GALR2 agonist project, CHO NFAT-bla cells, FRET readout. shares compounds with GALR2 agonist. beta-lactamase FRET activation. actives 10% (n = 460). activation, % at 5.6 µM;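 active means activation above the screen-wide mean activation plus 3 SD, cut at about 8% in these data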;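 further: 0% = DMSO with PBS wells and 100% = thapsigargin positive control wells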
Numbers without * were called inactive; · = not tested or not shown. Compounds with a hit are over-represented: about 1.2% of the library has one in this group of screens.

SMILES | GALR2 blocker | S1P2 blocker | GALR2 agonist | S1P2 ag | GALR2 ag confirm | BLA act counter
C(=C\c1ccco1)/C1=NN(c2ccccc2)C(c2ccco2)C1 (stereo unspecified) | 16.8 | · | 72.3* | · | 27.4* | 38.8*
CCN(CC)c1ccc2c(C)c(-c3ccc(N)cc3)c(=O)oc2c1 | 14.8 | · | 4.3 | · | · | ·
Cc1ccc(NC(=O)Cn2c(/C=C/c3ccccc3)nc3ccccc32)cc1C | 2.7 | -5.2 | 8.2 | -4.7 | 6.2 | 7.3
CC1(C)Cc2cccc(OCC(=O)Nc3cccnc3Cl)c2O1 | -1.2 | -4.9 | -1.0 | 0.3 | · | ·
CCOc1c(Cl)cc(Cl)cc1CNCCNCCO | 3.6 | 6.2 | -3.6 | -6.9 | · | ·
CC(=O)c1cccc(NC(=O)c2ccc(Br)o2)c1 | 13.2 | · | -1.2 | · | · | ·
Cc1ccc(NC2=C(Cl)C(=O)OC2OC(=O)c2ccco2)cc1 (stereo unspecified) | 7.9 | -4.7 | 35.3* | -3.1 | -1.1 | -1.5
CCOC(=O)c1cc(-c2ccc(C)cc2)n(CCC(=O)N2CCN(c3ccccn3)CC2)c1C | -5.7 | · | 0.5 | · | · | ·
O=C(Cn1c(COc2ccccc2)nc2ccccc21)Nc1cc(Cl)cc(Cl)c1 | -6.4 | · | 1.9 | · | · | ·
COc1ccc(OC)c(Nc2nc(N)nc(CSc3nnc(N)s3)n2)c1 | -4.2 | -30.3 | 16.6* | -9.9 | -0.6 | -0.7
Cc1c(N2C(=O)CS/C2=N\N=C\c2ccc(Br)cc2)c(=O)n(-c2ccccc2)n1C | -0.6 | 15.1 | -2.9 | -7.5 | · | ·
CN1CCN(c2ccc([N+](=O)[O-])cc2C(=O)c2ccc(Cl)cc2)CC1 | -4.5 | 17.1 | -1.5 | -1.6 | · | ·
CC1CCN(c2ccc(NC(=S)NC(=O)c3ccc(-c4cccc([N+](=O)[O-])c4)o3)cc2)CC1 | 6.2 | -16.0 | -2.4 | -3.6 | · | ·
CCOC(=O)c1c(NC(=O)C2=C(C)NC(=S)NC2c2ccc(CC)cc2)sc(C)c1C (stereo unspecified) | -1.7 | · | 9.5* | · | 3.6 | 4.0
COc1cc(C)c(/C=C(\C#N)C(=O)Nc2cccc(C)c2)cc1C(C)C | -6.9 | · | 0.6 | · | · | ·
CCOC(=O)CCc1c(C)c2ccc(O)cc2oc1=O | 4.2 | 0.5 | 0.4 | -0.1 | · | ·
O=C(Nc1ccccc1-c1nnn(CC(=O)N2CCCc3ccccc32)n1)c1ccc(Cl)cc1 | 5.3 | -15.8 | 27.7* | -2.6 | -0.6 | -1.6
Cc1cc(C)n(-c2nc(NCC(C)O)c3c4c(sc3n2)COC(C)(C)C4)n1 (stereo unspecified) | -2.6 | 1.3 | -1.1 | -5.8 | · | ·
CCOC(=O)c1[nH]c2ccccc2c1NC(=O)c1ccc(S(=O)(=O)N2CCCCC2)cc1 | 12.4 | · | -0.3 | · | · | ·
Cc1ccc(NC(=O)/C(=C/c2ccco2)c2ccccc2)c(C)c1 | -4.9 | -0.6 | 90.9* | -5.3 | -0.8 | -1.8
CCCCN1C(=O)Cc2c1nc(N)c1c(N)nc(N(CCC)CCC)c(C#N)c21 | 1.3 | 0.8 | 0.6 | -0.5 | · | ·
COc1ccccc1NC(=S)Nc1ccccn1 | 7.0 | · | 44.2* | · | -0.8 | -2.2
NC(N)=NNC(=O)c1ccccc1Cl | 6.7 | · | -0.6 | · | · | ·
CCOc1ccccc1N=c1oc2cc(O)ccc2cc1C(=O)NCC1CCCO1 (stereo unspecified) | -25.1 | -48.1 | 65.6* | 17.7* | 1.9 | 6.8
COc1cc([C@H]2c3[nH]c4ccccc4c3C[C@H]3C(=O)N4[C@@H](c5cc(OC)c(OC)c(OC)c5)c5[nH]c6ccccc6c5C[C@H]4C(=O)N23)cc(OC)c1OC | -4.9 | · | 9.6* | · | 3.4 | 1.7
SMILES | GALR2 blocker | S1P2 blocker | GALR2 agonist | S1P2 ag | GALR2 ag confirm | BLA act counter
CCOC(=O)N1CCN(C(=O)c2ccc3c(=O)n(CCc4ccccc4)c(=S)[nH]c3c2)CC1 | -11.6 | 6.8 | 10.8 | -3.7 | 0.3 | 0.1
CCCCC(=O)Nc1cccc(NC(=O)c2ccc(Br)o2)c1 | 5.6 | 11.2 | 9.0 | -1.9 | -0.6 | -1.8
COc1ccccc1[C@@H]1C(c2cccc(Cl)c2)=NN(c2ccccc2)[C@H]1C(=O)N1CCOC1=O | 8.4 | · | 29.9* | · | 12.5* | 22.4*
Cc1cccc(-c2nnn3c2nc(NCCc2ccc(S(N)(=O)=O)cc2)c2ccccc23)c1 | 17.6 | · | 3.8 | · | · | ·
CCCc1nc2ccccc2c(C(=O)OCC(=O)Nc2ccc(S(=O)(=O)N3CCOCC3)cc2)c1CC | -17.6 | -19.7 | 0.2 | -1.0 | · | ·
S=C1NC(c2ccccc2)N2C(=S)NC(c3ccccc3)N12 (stereo unspecified) | -3.7 | -14.8 | 12.3* | -3.4 | -0.3 | -0.3
CCN(CC)S(=O)(=O)c1ccc(Cl)c(C(=O)Nc2cc(C)nn2-c2ccccc2)c1 | 7.7 | · | -0.9 | · | · | ·
COc1ccccc1C(=O)N1CCN(c2cccc(Cl)c2)CC1 | 6.0 | 3.3 | -1.1 | -4.0 | · | ·
COc1ccc(C2c3c(oc4ccc(Cl)cc4c3=O)C(=O)N2Cc2ccco2)cc1OC (stereo unspecified) | 11.8 | · | 21.1* | · | 7.3 | 4.8
COC(=O)C1=CNC=C(C(=O)OC)C1c1ccccc1Cl | 1.3 | 1.1 | 9.4 | 6.9 | 1.0 | 2.7
O=C(c1ccco1)N1CCN(C(=O)c2cc3c(=O)oc4ccccc4c3s2)CC1 | 1.4 | -8.3 | 30.2* | -5.2 | -0.5 | -1.2
COC(=O)c1ccc(C(=O)OC)c(NC(=O)CN(C)Cc2ccc(Cl)c(Cl)c2)c1 | -9.7 | · | 1.1 | · | · | ·
COC(=O)C1=C(C)NC2=C(C(=O)CC(C)(C)C2)C1c1cnn(C)c1C (stereo unspecified) | -8.5 | · | 0.2 | · | · | ·
CCCCCn1ccc(=O)c2c(C(F)(F)F)nccc21 | 7.0 | 12.3 | -1.7 | -4.9 | · | ·
CC1(C)Cc2c(C#N)c(NCc3ccco3)nc(-c3ccco3)c2CO1 | 4.0 | · | -2.3 | · | · | ·
CCOc1ccc(Nc2nc(Cc3nnc(SCC(=O)c4ccc(C)c(C)c4)o3)cs2)cc1 | 5.1 | 4.7 | 19.3* | -3.5 | -1.0 | -0.2
Cc1ccc2nc3c(cc(C(=O)NCC4CCCO4)c(=N)n3CCCOC(C)C)c(=O)n2c1 (stereo unspecified) | -11.7 | -5.0 | 9.9 | 5.0 | 0.7 | 3.2
COc1ccc(Nc2nc(N)nc(CSc3nnc(C)s3)n2)cc1 | -11.2 | -28.9 | 0.1 | -1.7 | · | ·
CCOc1ncccc1C(=O)OCC(=O)Nc1ccc(-c2nc3ccc(C)cc3s2)cc1 | -5.0 | · | 10.9* | · | 7.0 | -0.9
COCCOC(=O)c1c(C)n(C)c2ccc(OC(=O)c3ccco3)cc12 | -8.9 | -10.0 | 85.8* | -6.7 | -0.3 | 0.6
COc1ccc(NC(=O)c2ccccc2F)cc1Cl | 10.5 | -2.7 | 14.6* | -0.2 | -0.6 | -2.4
Cc1cc(=O)oc2c3c4c(cc12)OCCN4CCC3 | 18.3 | -8.9 | 14.9* | 5.4 | 1.1 | 3.4
CC1CCc2cc(F)cc3c(O)c(C(=O)NCc4ccco4)c(=O)n1c23 (stereo unspecified) | 0.3 | 17.0 | 9.5* | -10.0 | -0.3 | -1.1
c1ccc2c(c1)[nH]c1c(N3CCCC3)ncnc12 | 21.1 | 23.2 | -0.2 | -1.3 | · | ·
CCN(CC)c1ccc2c(c1)oc(=O)c1c(Cl)cc(=O)oc12 | -2.4 | 19.2 | 20.1* | 14.0 | 6.3 | 11.5*
O=C(CNc1ccccc1-c1ccccc1)NCc1ccccc1 | -19.9 | · | -1.2 | · | · | ·
